Laboratory results as given in the supplement of paper PMC6555819.

Experiments:
Assay in all cases: PBM binding z-score (relative to random genomic background probes); higher = stronger binding; sequences stand for … in GC…GCGATTGACAGCGTAGAATGAAGG
[1] = tested on: FXR:RXRa (NR concentration 270 nM, RXRa partner concentration 90 nM)
Outline: (§1)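 On custom Agilent 4×180K arrays, double-stranded probes with 34-nt variable regions carried direct-repeat seeds, single-nucleotide variants, half-site ablations or random human genomic background. Ligand-free nuclear receptor dimers were applied for 1 h, and binding was read with antibodies against each partner (one per run). Binding z-scores come from regression-normalized fluorescence, with the random background probes as reference.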

[2] = tested on: LXRa:RXRa (NR concentration 270 nM, RXRa partner concentration 90 nM)
Outline: as §1

[3] = tested on: LXRa homodimer (NR concentration 270 nM)
Outline: as §1

[4] = tested on: LXRb:RXRa (NR concentration 270 nM, RXRa partner concentration 90 nM)
Outline: as §1

[5] = tested on: LXRb homodimer (NR concentration 270 nM)
Outline: as §1

[6] = tested on: PPARa:RXRa (NR concentration 270 nM, RXRa partner concentration 90 nM)
Outline: as §1

[7] = tested on: PPARg:RXRa (NR concentration 180 nM, RXRa partner concentration 90 nM)
Outline: as §1

[8] = tested on: PPARg:RXRa 270nM:90nM, anti-RXR (NR concentration 270 nM, RXRa partner concentration 90 nM)
Outline: as §1

[9] = tested on: PPARg:RXRa 30nM:10nM, anti-RXR (NR concentration 30 nM, RXRa partner concentration 10 nM)
Outline: as §1

[10] = tested on: PPARg:RXRa 90nM:30nM, anti-RXR (NR concentration 90 nM, RXRa partner concentration 30 nM)
Outline: as §1

[11] = tested on: PPARg:RXRa DBDmut IVT, anti-RXR (DBD mutation: RXRa K156A/R161A, NR concentration 270 nM, RXRa partner concentration 90 nM)
Outline: as §1

[12] = tested on: PPARg:RXRa IVT, anti-PPARg (NR concentration 270 nM, RXRa partner concentration 90 nM)
Outline: as §1

[13] = tested on: PPARg DBDmut:RXRa IVT, anti-PPARg (DBD mutation: PPARg1 K132A/R137A, NR concentration 270 nM, RXRa partner concentration 90 nM)
Outline: as §1

[14] = tested on: PPARg DBDmut IVT, anti-PPARg (DBD mutation: PPARg1 K132A/R137A, NR concentration 270 nM)
Outline: as §1

[15] = tested on: PPARg homodimer (NR concentration 180 nM)
Outline: as §1

[16] = tested on: PXR:RXRa (NR concentration 270 nM, RXRa partner concentration 90 nM)
Outline: as §1

[17] = tested on: PXR homodimer (NR concentration 270 nM)
Outline: as §1

[18] = tested on: RARa:RXR (NR concentration 270 nM, RXRa partner concentration 90 nM)
Outline: as §1

[19] = tested on: RARa homodimer (NR concentration 270 nM)
Outline: as §1

[20] = tested on: RARb:RXRa (NR concentration 270 nM, RXRa partner concentration 90 nM)
Outline: as §1

Sequence	PBM binding z-score [1]	PBM binding z-score [2]	PBM binding z-score [3]	PBM binding z-score [4]	PBM binding z-score [5]	PBM binding z-score [6]	PBM binding z-score [7]	PBM binding z-score [8]	PBM binding z-score [9]	PBM binding z-score [10]	PBM binding z-score [11]	PBM binding z-score [12]	PBM binding z-score [13]	PBM binding z-score [14]	PBM binding z-score [15]	PBM binding z-score [16]	PBM binding z-score [17]	PBM binding z-score [18]	PBM binding z-score [19]	PBM binding z-score [20]
CCGACTGGGGCAGAAAGCTTACCATACCATCCGG	-0.854	-0.845	-0.778	-0.743	-0.693	-0.683	0.434	-0.227	-0.693	-0.772	1.49	0.739	-1.01	-2.56	-0.236	-0.856	-0.585	-1.22	-0.188	-0.092
TAGCCTAGGTCATTCAGGGGCCAGTAGAGAAAGC	4.49	3.73	0.592	3.1	1.16	3.64	1.7	2.31	0.562	1.53	1.64	2.66	-0.415	-0.024	1.83	2.21	-0.162	3.33	0.0247	3.88
ACCTCTAGGTAACCAAGTTCAGTGAATGCCGAAC	0.335	0.537	0.553	0.37	-0.0596	0.625	0.296	0.581	-0.247	0.404	3.87	2.09	0.112	0.237	-0.00896	1.65	1.47	0.453	-0.355	0.936
CGAACTAGGTTAAGGACAGTGAATCTCCGCACGC	0.447	0.377	-0.213	-0.172	-0.661	2.14	2.85	2.74	0.975	2.08	6.49	5.67	0.439	1.14	1.07	-0.145	0.015	0.949	-0.21	1.47
ACAGACAGGTGAGTGAAGGTGACTCAGCTGGACG	0.162	-0.00172	-0.654	-0.308	-0.35	0.592	0.8	0.28	-0.492	-0.01	0.718	1.24	0.42	-0.00311	-0.248	-0.0313	-0.405	0.49	0.0445	0.935
CCTGGTTGGTCAAGGTCACACACGCTATAGGTAC	4.28	4.07	2.43	3.92	1.12	4.3	2.92	3.15	1.15	2.22	1.12	3.26	0.676	0.0653	3.15	4.44	2.85	4.78	2.07	4.41
TCGAGTAGGTTACCAATGGGGCATTCACCTTTCT	0.403	1.81	-0.322	1.57	-0.26	1.55	0.512	1.43	1.26	1.47	3.38	2.75	0.0374	0.508	0.0872	0.579	-0.637	1.1	-0.777	1.13
AGAACGAGGGCTATGAGTTGATAGCACGGGTGGC	-0.355	-0.47	-0.658	-0.828	-0.486	-0.335	0.792	0.00243	-0.297	0.151	0.434	-0.14	-0.172	-1.35	-0.607	-0.351	0.0434	-0.584	0.201	-0.0296
CCAACTAGGTCAAAGGTCAAAGTCGAGCCAACCA	8.45	7.12	5.59	7.28	3.01	7.64	13.6	10.9	13.2	12.7	8.37	8.87	4.39	5.12	5.23	7.1	1.86	8.64	3.1	5.72
CGTCCACGGTCAGCAGGTCAGTGAAAGCGACGTG	0.822	0.439	-0.291	-0.097	-0.966	1.08	0.155	0.415	-0.695	-0.328	0.719	0.748	-0.923	-1.32	0.382	0.0662	-0.459	0.943	-0.66	3.25
AATACAGAGTCATCGTAGGCCAGAGTACGCACAG	0.102	0.331	-0.311	-0.227	-0.569	-0.149	0.955	0.273	-0.0148	0.175	0.0374	0.268	0.399	0.579	-0.714	-0.113	-0.387	-0.0799	0.026	0.17
ACTAGTTGGGCAGCTGAGGTCACACACAATTCGG	2.42	2.48	1.5	2.74	0.155	3.31	1.34	1.8	0.192	1.26	1.04	1.73	0.77	0.164	2.17	4.46	1.48	4.23	0.707	3.05
ACAGACAGGTGAGTGAAGTTAACTCAGCTGGACG	-0.59	-0.611	-0.779	-0.663	-0.63	-0.341	0.529	-0.616	-0.371	-0.832	0.505	0.404	-0.391	-0.406	-0.447	-0.325	-0.705	-0.744	-0.259	0.258
TCCATTAGTTGAAGGGCAACCGACGAGTCCGTTT	1.27	1.35	0.397	1.23	0.255	1.18	0.134	2.23	3.64	3.02	2.37	0.637	0.0905	0.783	1.13	1.16	0.683	0.989	0.466	1.86
CCTTACGGCTCACGAGGTTATAGCACGACGAGCG	0.307	0.723	0.155	0.376	-0.33	0.625	0.887	0.128	-0.0191	0.0892	-0.0471	-0.209	-0.288	0.282	0.161	0.289	0.226	0.918	0.403	0.347
TCTTGGAGATCAACAGGAGGTTAAGAAAGATCGA	0.373	1.25	-0.0581	0.942	-0.782	1.44	0.02	1.23	2.38	1.62	0.986	0.364	0.0727	0.526	-0.163	1.09	-0.208	1.41	-0.417	0.374
CCGACTGGGGGAAGGTTACCATAACGCACAGCCA	0.719	1.05	0.199	2.11	2.85	1.71	1.63	2.33	0.95	1.37	0.717	2.1	0.867	1.69	0.69	0.63	0.357	0.802	0.511	1
CCGAGTAGGTTATGGGGCATTCGGGCAACGGTGA	0.24	0.637	0.00114	0.528	-0.313	2.4	3.36	4.85	2.16	4.57	2.83	3.88	-0.19	-0.259	0.492	0.00674	-0.383	0.377	-0.149	1.1
GATACAGGGTCAGCTAGAGGCCACAGTATGGAAA	4.67	3.33	-0.234	2.65	-0.958	4.64	4.12	3.58	1.09	2.68	1.47	2.57	0.921	0.377	2.57	3.94	-0.253	5.22	0.785	4.2
CATACAGGGTCAGCTAGGCCTGAGTAGGGACGGC	4.59	2.64	-0.384	1.79	0.0921	4.12	3.11	2.94	0.751	1.89	1.1	2.26	0.675	-0.0533	1.27	1.8	-0.411	3.27	0.583	3.86
GCATATAGGTAATACAAGGTGACAGTCCGATTGT	0.924	1.5	0.00702	0.333	-0.21	1.16	1.5	1.19	0.699	0.902	4.45	3.54	1.4	0.834	0.847	0.242	0.189	1.36	0.735	0.42
CAAACTAGGTCACCGGAAGGCCAAAGTCCGCATG	4.53	3.53	0.418	2.46	0.121	5.08	8.65	7.5	4.66	7.3	8.65	8.96	1.86	0.375	2.09	2.85	-0.0574	3.4	0.162	4.54
CCCTACGGGTCAAGGTTATAGCACGGGTGGTACG	5.27	3.4	0.278	2.78	-0.151	4.7	3.55	4.19	1.1	2.75	-0.17	2.06	-0.206	-1.06	2.1	3.35	0.417	4.27	1.19	4.07
CAAACTACGTCACCGGAAGGTCAAAGTCCGCATG	3.24	3.3	3.72	3.48	1.01	3.5	1.14	1.71	0.159	1.15	0.517	1.61	0.449	1.03	2.68	3.83	1.39	4.14	1.23	3.3
GGAACGAGGGCAAGTTTATAGCAGAGTTTGATGG	0.688	0.332	-0.039	0.229	-0.306	1.61	1.24	0.978	0.337	0.307	3.91	2.81	0.157	-0.37	0.767	1.13	1.44	0.25	-0.0736	2.6
TATACAGGGTCAAAGGCCAGAGTGCGAATGTCGA	7.16	6.05	2.6	4.8	2.58	6.08	8.23	7.43	5.95	7.86	2.54	4.9	2.49	2.56	5.37	4.79	1.14	6.61	1.49	4.59
ACTGGTTGGTCAGCTGAGGTCACACACAATTCGG	3.86	3.31	2.58	3.6	0.876	3.6	1.53	2.1	0.448	1.43	0.671	2.22	1.22	0.402	3.12	5.37	2.47	4.61	1.92	3.73
CCGACTGGGGCAAGGTTGCCATAACGCACAGCCA	-0.306	-0.375	-0.461	-0.29	-1.05	0.601	1.87	2.77	0.553	2.2	2.66	2.53	-0.344	-1.02	0.0482	-0.535	-0.379	-0.46	-0.394	0.641
CTCTAAAGGTCGTGCTCAGGTGAGTATACCAAAC	5.37	4.54	0.529	3.65	0.548	5.2	3.27	4.11	0.925	2.64	1.12	2.17	0.717	0.316	1.58	3.09	-0.0495	4.14	-0.0895	3.93
